# Results taken from PubChem BioAssay (NCI).
# This is part of a sample that, as a whole, favours compounds with a hit. Of some 83,000 tested, about 20% had one in any assay.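 Results are percent growth after 48 hours of single-concentration exposure. 100 means growth as in untreated cells, lower positive values show inhibition; negative values down to -100 show cell death.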 Calls of active or inactive are those of the source. The calls were made as follows: active = growth percent below 10; inactive = the rest.
# Test system: SF-268 CNS
# Assay: NCI-60 one-dose screen, 48 h (100 = growth as untreated, 0 = no growth, -100 = all killed)
# Details: 10 µM
row,Structure (SMILES),growth
1,Cc1ccc(C(=O)NCCCNc2nc(Nc3ccc(N4CCN(C)CC4)cc3)nc3ccsc23)cc1,60.4% (inactive)
2,O=C(c1ccc(-n2c(=O)[nH]c3ccccc3c2=O)cc1)N1CCOCC1,88.1% (inactive)
3,O=S(=O)(c1ccc(Cl)cc1)c1nc(-c2ccccc2)oc1S(=O)(=O)c1ccc(Cl)cc1,97.7% (inactive)
4,Cc1ccc(C(C)C)cc1NC(=O)c1ccccc1N(C)C,95.8% (inactive)
5,COc1ccc2[nH]c(O)c(N=NC(=O)COc3ccc(NC(=O)Nc4ccc(Cl)c(Cl)c4)cc3)c2c1,64.1% (inactive)
6,COc1cccc(-c2nn(-c3ccccc3)cc2-c2ccnc(NCCCNC(=O)Nc3ccc(F)cc3)c2)c1,26.1% (inactive)
7,CN1CCN(c2ccc(Nc3nc(NCCCNC(=O)c4ccc(F)cc4)c4sccc4n3)cc2)CC1,74.6% (inactive)
8,CC1(C)CC[C@]2(C(=O)Nc3ccccc3)CC[C@]3(C)C(=CC[C@@H]4[C@@]5(C)CC[C@H](N)C(C)(C)[C@@H]5CC[C@]43C)[C@H]2C1,119% (inactive)
9,C[C@H]1[C@H](C)CC[C@]2(COC(=O)CCC(=O)NCC#CCN3CCNCC3)CC[C@]3(C)C(=CC[C@@H]4[C@@]5(C)CCCNC(C)(C)[C@@H]5CC[C@]43C)[C@H]12,77.1% (inactive)
10,O=C(Nc1ccncc1)c1ccc(-n2c(=O)[nH]c3ccccc3c2=O)cc1,110% (inactive)
11,Cc1ccc(C(C)C)cc1NC(=O)c1ccccc1O,55.2% (inactive)
12,CCCS(=O)(=O)c1oc(-c2ccc(F)cc2)nc1S(=O)(=O)c1ccc(F)cc1,52.2% (inactive)
13,CN(C)c1cccc2c(S(=O)(=O)Nc3cccc(-c4csc(NC(=O)CCCCCN5CCN(c6cc7c(cc6F)C(=O)N(C6CCC(=O)NC6=O)C7=O)CC5)n4)c3)cccc12 (configuration not stated),91.4% (inactive)
14,CC(=C(c1ccc(OCCN2CCCCC2)cc1)c1ccc(OCCN2CCCCC2)cc1)c1ccccc1,34.5% (inactive)
15,CC[C@@]1(O)C(=O)OCc2c1cc1n(c2=O)Cc2c-1nc1cc(F)c(C)c3c1c2[C@@H](N)CC3,6.53% (active)
16,O=C(Cn1cc(CSc2nnc3oc4ccccc4n23)nn1)Nc1cccc(Cl)c1,71.8% (inactive)
17,C=C(C)[C@@H]1CC[C@]2(C(=O)OC)CC[C@]3(C)[C@H](CC[C@@H]4[C@@]5(C)CC[C@H](N)C(C)(C)[C@@H]5CC[C@]43C)[C@@H]12,-65.3% (active)
18,COc1ccc(-c2nc(S(=O)(=O)c3ccc(C)cc3)c(S(C)(=O)=O)o2)cc1,-37% (active)
19,CCN1CCN(c2ccc(NC(=O)Nc3ccc(-c4cc(C(=O)NC(C)C)c5ncccc5n4)cc3)cc2C(F)(F)F)CC1,-16.3% (active)

row,Structure (SMILES),growth
1,C=C[C@H]1[C@H](O[C@@H]2OC(CO)[C@@H](O)[C@H](O)C2OC(=O)c2c(O)cc(O)cc2-c2cccc(O)c2)OC=C2C(=O)OCC[C@H]21 (some centres not stated),101% (inactive)
2,COc1ccc(C(C)=C(c2ccc(OCCCN(C)C)cc2)c2ccc(OCCCN(C)C)cc2)cc1,-73.7% (active)
3,CC1(C)CC[C@]23CC[C@]4(C)[C@H](CC[C@@H]5[C@@]6(C)CC[C@H](N)C(C)(C)[C@@H]6CC[C@]54C)[C@H]2[C@H]1OC3=O,-38.6% (active)
4,CCN1CCN(c2ccc(NC(=O)Nc3ccc(-c4cc(C(=O)NC)c5ncccc5n4)cc3)cc2C(F)(F)F)CC1,-77.5% (active)
5,COc1ccc2[nH]c(O)c(N=NC(=O)c3cc(-c4ccc(C)cc4)nc4ccccc34)c2c1,80.2% (inactive)
6,O=C(Cn1cc(CSc2nnc3oc4ccccc4n23)nn1)Nc1ccc(Br)cc1,37.8% (inactive)
7,CN1CCN(c2ccc(Nc3nc(N4CCN(S(=O)(=O)c5ccc(F)cc5)CC4)c4sccc4n3)cc2)CC1,-72.3% (active)
8,COc1ccccc1NCc1ccc(CO)n1-c1ccc(C)cc1,94.7% (inactive)
9,CC(=C(c1ccc(OCCCN(C)C)cc1)c1ccc(OCCCN(C)C)cc1)c1ccccc1,-80.4% (active)
10,CN1CCN(c2ccc(Nc3nc(NCCCNC(=O)c4ccccc4)c4sccc4n3)cc2)CC1,77.6% (inactive)
11,CCCCCc1ccc(S(=O)(=O)N(C(C)=O)c2cc(-c3csc(N(C)C(C)=O)n3)ccc2N2CCN(C)CC2)cc1,65.9% (inactive)
12,C=C1CC[C@H](C(=C)C)[C@H]2C=C(C)C(=O)C3=C(C(=O)[C@@](C)(O)C3)[C@H]12,-50.1% (active)
13,CC(=O)Nc1nc(-c2ccc(N3CCN(C)CC3)c(NS(=O)(=O)c3cccc4c(N(C)C)cccc34)c2)cs1,78.5% (inactive)
14,CNC(=O)c1cccc(N2CCc3c2ccc(NC(=O)Nc2ccc(N4CCN(C)CC4)c(C(F)(F)F)c2)c3F)c1,-62.7% (active)
15,CN1CCN(c2ccc(Nc3nc(N4CCN(S(=O)(=O)c5ccc(Cl)cc5)CC4)c4sccc4n3)cc2)CC1,52.9% (inactive)
16,CC1(C)CC[C@]2(C(=O)NCCCNCCCCNCCCN)CC[C@]3(C)C(=CC[C@@H]4[C@@]5(C)Cc6c([nH]c7ccccc67)C(C)(C)[C@@H]5CC[C@]43C)[C@H]2C1,113% (inactive)
17,C=CC(=O)Nc1nc(-c2cccc(NS(=O)(=O)c3cccc4c(N(C)C)cccc34)c2)cs1,0.14% (active)
18,COC1CC(Cn2cc(COc3ccc4ccc(=O)oc4c3)nn2)C(OCc2ccccc2)C(OCc2ccccc2)C1OCc1ccccc1 (configuration not stated),122% (inactive)
